Records with an inconclusive call do not appear. Calls of active or inactive are those of the source. Unless noted, calls come from the whole dose curve; as a rule, active = well fitted curve in either direction with a large enough effect (not every such curve was filed as active); inconclusive = small, poorly fitted or top-dose-only effect, or another doubt; inactive = flat fitted curve, though single readings scatter.
Columns and labels:
[1] = target: Lysosomal acid glucosylceramidase (Homo sapiens) (UniProt P04062); assay: Glucocerebrosidase-p2 (AID 348; in the data active = potency below about 10 µM; note: potency is the fitted concentration of half-maximal effect); settings: purified GBA, blue fluorogenic substrate, 40 min
Sequence of Lysosomal acid glucosylceramidase (Homo sapiens) (P04062 whole entry, looked up): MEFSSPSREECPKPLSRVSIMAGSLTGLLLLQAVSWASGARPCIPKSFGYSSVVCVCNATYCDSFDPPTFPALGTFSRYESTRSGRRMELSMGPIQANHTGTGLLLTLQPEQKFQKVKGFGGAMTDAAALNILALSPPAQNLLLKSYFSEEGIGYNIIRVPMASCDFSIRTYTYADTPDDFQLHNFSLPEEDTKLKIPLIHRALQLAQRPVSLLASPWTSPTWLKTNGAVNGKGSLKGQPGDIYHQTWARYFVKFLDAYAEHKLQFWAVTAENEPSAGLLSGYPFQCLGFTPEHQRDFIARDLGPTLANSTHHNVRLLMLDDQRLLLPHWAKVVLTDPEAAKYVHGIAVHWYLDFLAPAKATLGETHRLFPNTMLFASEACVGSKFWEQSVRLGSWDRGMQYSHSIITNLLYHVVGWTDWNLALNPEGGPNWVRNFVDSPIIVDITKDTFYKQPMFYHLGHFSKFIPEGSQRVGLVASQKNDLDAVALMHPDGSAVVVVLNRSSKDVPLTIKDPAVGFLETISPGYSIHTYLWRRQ
Procedure, shortened: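 Compounds titrated from 0.6 nM upwards against 0.2 nM enzyme in pH 5.9 citric acid/KH2PO4, taurocholate, tween-20; blue fluorogenic substrate 80 uM, 40 min room temperature, stopped and read Ex 365/Em 440 for AC50.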

[2] = AP1 Signaling Pathway (AID 357); settings: ME-180 AP-1-bla reporter, EGF-induced, beta-lactamase ratio, 5 h; at 7.69 µM (top of the series) unless noted;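 note: ME-180 reporter cells stimulated with EGF at its EC50 level; % is set by controls: 0 for no effect and ±100 for the full control effect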
Procedure, shortened: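 Cells are seeded overnight, exposed to compound titrations and an EC50 level of EGF for 5 hours at 37 °C, then loaded with CCF4 dye for 2.5 hours. Beta-lactamase activity under the AP-1 element is read as a blue/green ratio.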

[3] = target: Cytochrome P450 1A2 (Homo sapiens) (UniProt P05177); assay: p450-cyp1a2 (AID 410; calls by dose curve; note: potency is the fitted concentration of half-maximal effect;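 for activity change, negative = inhibition: -100% = full effect of reference inhibitor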); settings: recombinant CYP1A2, luciferin-ME demethylation, luminescence; series mostly up to 11.4 µM
Sequence of Cytochrome P450 1A2 (Homo sapiens) (P05177 whole entry, looked up): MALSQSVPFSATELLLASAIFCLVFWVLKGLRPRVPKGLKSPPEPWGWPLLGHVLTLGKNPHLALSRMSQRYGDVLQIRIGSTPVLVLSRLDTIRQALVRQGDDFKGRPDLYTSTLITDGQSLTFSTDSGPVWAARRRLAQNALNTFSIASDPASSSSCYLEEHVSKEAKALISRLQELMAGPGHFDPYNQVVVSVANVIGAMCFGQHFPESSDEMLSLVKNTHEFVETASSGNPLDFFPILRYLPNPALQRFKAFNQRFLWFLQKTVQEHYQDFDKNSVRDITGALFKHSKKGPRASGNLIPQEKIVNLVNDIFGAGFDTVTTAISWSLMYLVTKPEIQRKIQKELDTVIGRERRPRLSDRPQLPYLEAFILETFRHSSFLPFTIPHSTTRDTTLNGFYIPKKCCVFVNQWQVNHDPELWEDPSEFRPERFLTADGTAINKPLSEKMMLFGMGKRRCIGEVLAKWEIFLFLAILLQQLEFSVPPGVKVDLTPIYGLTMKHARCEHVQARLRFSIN
Procedure, shortened: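 Inhibition was calculated relative to 57 uM furafylline (full inhibition). The reaction used human CYP1A2 at 20nM with Luciferin-ME at its Km, 100uM, driven by an NADPH-regenerating system for 60 min at room temperature.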

[4] = target: Glucocorticoid receptor (Homo sapiens) (UniProt P04150); assay: GR-GFP Redistribution (AID 450;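 active = compounds whose dose series gives a full or clear partial fitted curve of increased nuclear translocation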; note: potency is the fitted concentration of half-maximal effect); settings: U2OS GR-GFP nuclear translocation, laser cytometry, 2 h
Sequence of Glucocorticoid receptor (Homo sapiens) (P04150 whole entry, looked up, the tested form may be a part): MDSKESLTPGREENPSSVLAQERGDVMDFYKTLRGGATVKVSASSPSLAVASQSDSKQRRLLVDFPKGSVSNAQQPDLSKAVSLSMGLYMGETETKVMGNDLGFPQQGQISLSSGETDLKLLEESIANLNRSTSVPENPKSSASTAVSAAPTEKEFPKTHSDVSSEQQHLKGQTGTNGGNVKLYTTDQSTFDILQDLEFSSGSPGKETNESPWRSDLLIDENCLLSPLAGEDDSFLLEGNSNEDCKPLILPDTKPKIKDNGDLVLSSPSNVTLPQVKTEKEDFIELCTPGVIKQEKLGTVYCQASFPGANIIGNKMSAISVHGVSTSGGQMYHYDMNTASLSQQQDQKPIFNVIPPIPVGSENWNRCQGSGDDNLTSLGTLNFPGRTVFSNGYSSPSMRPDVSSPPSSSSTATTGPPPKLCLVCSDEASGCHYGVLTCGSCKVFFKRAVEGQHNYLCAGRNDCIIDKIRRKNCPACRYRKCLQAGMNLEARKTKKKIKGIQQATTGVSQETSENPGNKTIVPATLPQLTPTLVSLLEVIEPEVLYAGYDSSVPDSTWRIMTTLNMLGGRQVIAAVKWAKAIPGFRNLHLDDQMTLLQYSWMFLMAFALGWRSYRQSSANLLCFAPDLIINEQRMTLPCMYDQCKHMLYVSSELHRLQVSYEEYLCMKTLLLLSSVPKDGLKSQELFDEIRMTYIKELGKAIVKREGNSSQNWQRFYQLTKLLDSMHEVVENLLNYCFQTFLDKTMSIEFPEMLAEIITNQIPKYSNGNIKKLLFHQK

[5] = target: Glucocorticoid receptor (Homo sapiens) (UniProt P04150); assay: GR-EFC Redistribution (AID 451; calls by dose curve; note: potency is the fitted concentration of half-maximal effect); settings: CHO-K1 GR-EFC translocation, beta-gal luminescence, 2 h
Procedure, shortened: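 Translocation of GR-ED fusion to nuclear EA restores b-gal, read by luminescence after 1 h room-temperature detection. Engineered CHO-K1 biosensor cells, 1,000/well, exposed 2 h at 37 C to titrations up to 46 uM final.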

[6] = target: Mitogen-activated protein kinase 10 (Mus musculus) (UniProt Q61831); assay: JNK3 AlphaScreen Assay (AID 530); settings: JNK3 lysate, c-Jun phosphorylation; series mostly up to 11.4 µM;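 note: kinase came from lysate of stimulated human HepG2 cells; signal reports phosphorylation of biotinylated GST-cJun 1-79 at Ser73 with 10 µM ATP; % is set by controls: 0 for no effect and ±100 for the full control effect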
Procedure, shortened: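 Room-temperature AlphaScreen kinase assay; pre-activated HepG2 lysate as JNK3 source, biotin-GST-cJun(1-79) substrate, 10 uM ATP, compound 15 min preincubation.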

[7] = target: 3',5'-cyclic-AMP phosphodiesterase 4B (Homo sapiens) (UniProt Q07343); assay: qHTS Assay for Inhibitors of PDE-IV (AID 607; active = well fitted activation curve with a large enough effect in the main read-out, with a control signal flat, not every such curve was filed as active; note: % of control where 0% means no effect); settings: HEK293 ACTOne CNG channel cells, membrane potential fluorescence; series mostly up to 22.9 µM
Sequence of 3',5'-cyclic-AMP phosphodiesterase 4B (Homo sapiens) (Q07343 whole entry, looked up): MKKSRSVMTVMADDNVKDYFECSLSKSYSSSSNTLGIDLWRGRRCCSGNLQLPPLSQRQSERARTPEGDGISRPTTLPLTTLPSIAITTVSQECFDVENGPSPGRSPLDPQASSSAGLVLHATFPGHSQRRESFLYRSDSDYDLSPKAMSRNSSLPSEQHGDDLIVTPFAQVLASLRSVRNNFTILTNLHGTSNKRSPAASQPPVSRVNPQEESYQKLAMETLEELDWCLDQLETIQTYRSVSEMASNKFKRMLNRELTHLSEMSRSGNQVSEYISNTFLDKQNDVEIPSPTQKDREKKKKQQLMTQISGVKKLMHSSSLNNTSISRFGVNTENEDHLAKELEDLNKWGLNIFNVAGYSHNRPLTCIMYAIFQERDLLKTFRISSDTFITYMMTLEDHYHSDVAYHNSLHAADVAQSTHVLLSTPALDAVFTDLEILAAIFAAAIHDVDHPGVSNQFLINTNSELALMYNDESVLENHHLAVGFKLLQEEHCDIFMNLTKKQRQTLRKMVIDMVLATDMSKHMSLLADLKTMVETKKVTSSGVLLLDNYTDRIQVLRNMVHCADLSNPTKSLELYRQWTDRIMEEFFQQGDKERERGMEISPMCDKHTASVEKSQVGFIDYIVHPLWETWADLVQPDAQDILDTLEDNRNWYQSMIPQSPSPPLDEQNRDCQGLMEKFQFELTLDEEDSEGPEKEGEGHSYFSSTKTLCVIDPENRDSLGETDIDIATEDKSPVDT
Procedure, shortened: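 Cell-based read-out of cAMP via a modified cyclic nucleotide-gated channel and membrane potential dye (535/590 nm) in HEK293 cells expressing PDE4 endogenously. Compounds tested up to 22.9 uM final; 100 uM RO 20-1724 reference.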

[8] = target: Cytochrome P450 2C9 (Homo sapiens) (UniProt P11712); assay: qHTS Assay for Inhibitors and Substrates of Cytochrome P450 2C9 (AID 883; active = well fitted curve in the direction sought with a large enough effect; an effect the other way counts as inactive or inconclusive; note: potency is the fitted concentration of half-maximal effect; nearly all actives have a fitted effect of over 60% in size); settings: recombinant CYP2C9, luciferin-H luminescence, 60 min; series mostly up to 11.4 µM
Sequence of Cytochrome P450 2C9 (Homo sapiens) (P11712 whole entry, looked up): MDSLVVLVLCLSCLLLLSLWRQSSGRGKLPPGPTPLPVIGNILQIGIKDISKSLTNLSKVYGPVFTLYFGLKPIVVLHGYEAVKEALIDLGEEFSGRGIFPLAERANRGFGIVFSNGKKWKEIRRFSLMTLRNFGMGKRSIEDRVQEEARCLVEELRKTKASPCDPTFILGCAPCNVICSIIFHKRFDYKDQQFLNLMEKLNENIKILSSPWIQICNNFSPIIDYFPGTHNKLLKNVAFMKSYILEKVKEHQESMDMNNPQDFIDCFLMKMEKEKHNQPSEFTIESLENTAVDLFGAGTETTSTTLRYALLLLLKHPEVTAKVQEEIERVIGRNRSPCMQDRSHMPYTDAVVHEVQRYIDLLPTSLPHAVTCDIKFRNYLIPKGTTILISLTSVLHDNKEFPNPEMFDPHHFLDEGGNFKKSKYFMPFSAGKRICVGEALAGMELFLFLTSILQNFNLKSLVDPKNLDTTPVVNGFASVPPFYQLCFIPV
Procedure, shortened: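 Inhibition of CYP2C9 is scored as loss of luminescence, with 57uM sulphaphenazole defining 100% inhibition. Substrate Luciferin-H is used at 100uM, equal to its KM; enzyme at 10nM in 25mM KPO4, 60 min at 37C with NADPH regeneration.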

[9] = target: Cytochrome P450 3A4 (Homo sapiens) (UniProt P08684); assay: qHTS Assay for Activators of Cytochrome P450 3A4 (AID 885; active = well fitted curve in the direction sought with a large enough effect; an effect the other way counts as inactive or inconclusive; note: nearly all actives have a fitted effect of over 65% in size); settings: recombinant CYP3A4, Luciferin-PPXE luminescence, 60 min; series mostly up to 11.4 µM
Sequence of Cytochrome P450 3A4 (Homo sapiens) (P08684 whole entry, looked up): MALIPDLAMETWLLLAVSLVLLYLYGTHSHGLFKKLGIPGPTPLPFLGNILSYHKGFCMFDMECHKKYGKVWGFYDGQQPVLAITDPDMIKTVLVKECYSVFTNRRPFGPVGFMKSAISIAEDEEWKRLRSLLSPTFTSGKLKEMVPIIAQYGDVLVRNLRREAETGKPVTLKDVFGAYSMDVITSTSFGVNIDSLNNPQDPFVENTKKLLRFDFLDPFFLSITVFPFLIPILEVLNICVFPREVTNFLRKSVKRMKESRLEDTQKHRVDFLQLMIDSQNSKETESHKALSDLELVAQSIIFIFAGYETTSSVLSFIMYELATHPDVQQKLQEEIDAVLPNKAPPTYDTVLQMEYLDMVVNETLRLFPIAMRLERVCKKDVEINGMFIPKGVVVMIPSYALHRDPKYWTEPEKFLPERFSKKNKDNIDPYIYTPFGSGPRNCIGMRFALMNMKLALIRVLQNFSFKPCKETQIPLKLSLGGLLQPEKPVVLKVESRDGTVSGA
Procedure, shortened: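 Signal was normalized against complete inhibition by 57 uM ketoconazole. The reaction used 20nM CYP3A4 with 25uM Luciferin-PPXE, 10-min compound preincubation and a 60-min NADPH-supported step at RT.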

[10] = target: Cytochrome P450 2C19 (Homo sapiens) (UniProt P33261); assay: qHTS Assay for Inhibitors and Substrates of Cytochrome P450 2C19 (AID 899; active = well fitted curve in the direction sought with a large enough effect; an effect the other way counts as inactive or inconclusive; note: nearly all actives have a fitted effect of over 60% in size; note: potency is the fitted concentration of half-maximal effect); settings: recombinant CYP2C19, luciferin-H EGE luminescence; series mostly up to 11.4 µM
Sequence of Cytochrome P450 2C19 (Homo sapiens) (P33261 whole entry, looked up): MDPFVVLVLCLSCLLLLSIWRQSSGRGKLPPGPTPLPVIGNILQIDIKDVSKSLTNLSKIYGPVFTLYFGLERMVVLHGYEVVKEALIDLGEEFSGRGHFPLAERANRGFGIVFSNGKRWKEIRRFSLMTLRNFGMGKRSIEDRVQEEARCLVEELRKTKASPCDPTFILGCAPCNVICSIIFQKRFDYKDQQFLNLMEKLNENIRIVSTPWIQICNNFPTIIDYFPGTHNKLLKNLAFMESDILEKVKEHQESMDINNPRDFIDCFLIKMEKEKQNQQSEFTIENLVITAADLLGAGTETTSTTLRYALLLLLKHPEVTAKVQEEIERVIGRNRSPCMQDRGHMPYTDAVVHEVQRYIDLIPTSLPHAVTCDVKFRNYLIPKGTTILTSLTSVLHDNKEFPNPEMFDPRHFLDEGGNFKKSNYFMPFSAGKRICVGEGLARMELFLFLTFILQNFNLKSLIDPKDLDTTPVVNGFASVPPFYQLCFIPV
Procedure, shortened: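 5nM enzyme + 10uM Luciferin-H EGE (=KM), 50mM KPO4; cpd pin-transferred, 10 min 37C; NADPH regen, 60 min 37C; stopped w/ luciferin detection reagent, 20 min; luminescence. Normalized to 57uM ketoconazole (AC100).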

[11] = qHTS Assay for Identification of Small Molecule Agonists for Hypoxia Response Element Signaling Pathway (AID 914; active = well fitted activation curve with a large enough effect in the signal ratio, with a control signal flat, not every such curve was filed as active; the % refers to the signal ratio; note: % of control where 0% means no effect); settings: ME-180 HRE-bla reporter, beta-lactamase ratio, CoCl2, 17 h; activation: hits give high values
Procedure, shortened: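 AC50 values come from titration-series %Activity, taken as the 460/530nm ratio of CCF4 fluorescence (excitation 405nm). CellSensor HRE-bla ME-180 cells were treated 17 hours at 37 C with compound plus an EC50 level of CoCl2.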

[12] = Stat Signaling Pathway (AID 446); settings: ME-180 SIE beta-lactamase reporter, IL-6 stimulated, 5 h; at 7.69 µM (top of the series) unless noted;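 note: ME-180 cervical cancer cells given 40 pM IL-6 alongside compound; SIE-controlled beta-lactamase reporter measured as 460/530 nm FRET emission ratio; % is set by controls: 0 for no effect and ±100 for the full control effect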
Procedure, shortened: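 Reporter line: ME-180 cervical carcinoma, SIE-beta-lactamase. Treatment: compound with 40 pM IL-6, 5 hrs, 37 C, in low-serum OPTI-MEM with 10 mM HEPES pH 7.3. Detection: 460/530 nm fluorescence.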

[13] = target: Cytochrome P450 3A4 (Homo sapiens) (UniProt P08684); assay: qHTS Assay for Inhibitors and Substrates of Cytochrome P450 3A4 (AID 884; active = well fitted curve in the direction sought with a large enough effect; an effect the other way counts as inactive or inconclusive; note: potency is the fitted concentration of half-maximal effect; nearly all actives have a fitted effect of over 50% in size); settings: recombinant CYP3A4, Luciferin-PPXE luminescence; series mostly up to 57.1 µM
Procedure, shortened: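 20 nM human CYP3A4 with 25 uM Luciferin-PPXE (at KM) in 200 mM KPO4, preincubated 10 min with compound; NADPH regeneration started a 60 min RT reaction. Luciferin detected by luminescence, normalized to 57 uM ketoconazole as full inhibition.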

[14] = target: Cytochrome P450 2D6 (Homo sapiens) (UniProt P10635); assay: qHTS Assay for Inhibitors and Substrates of Cytochrome P450 2D6 (AID 891; active = well fitted curve in the direction sought with a large enough effect; an effect the other way counts as inactive or inconclusive; note: potency is the fitted concentration of half-maximal effect; nearly all actives have a fitted effect of over 60% in size); settings: recombinant CYP2D6, luciferin-ME EGE luminescence; series mostly up to 11.4 µM
Procedure, shortened: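 Human CYP2D6 (5 nM) with 30 uM Luciferin-ME EGE (at Km) in 100 mM KPO4, compound preincubated 10 min, then NADPH regeneration system for 60 min at room temperature. Luciferin read by luminescence; normalized to 1.43 uM quinidine.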

[15] = NFAT Signaling Pathway (AID 444); settings: Jurkat NFAT-bla M1, carbachol, beta-lactamase ratio, 5 h; at 7.69 µM (top of the series) unless noted;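 note: carbachol stimulus at about its EC50 of 1 µM final; % is set by controls: 0 for no effect and ±100 for the full control effect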
Procedure, shortened: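 Read-out: CCF4 FRET ratio (460 nm/530 nm) after 1 h RT dye loading, used for %activity and AC50 from titration series. Cells: Jurkat NFAT-β-lactamase/M1 line, treated with compound plus 1 uM carbachol for 5 h, 37 °C.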

[16] = target: ATP-dependent 6-phosphofructokinase (Trypanosoma brucei brucei) (UniProt O15648); assay: qHTS Assay to Find Inhibitors of T. brucei phosphofructokinase: hit validation (AID 492961; active = well fitted curve in the direction sought with a large enough effect; an effect the other way counts as inactive or inconclusive); settings: T. brucei PFK, ADP-Glo luminescence; series mostly up to 51.4 µM
Sequence of ATP-dependent 6-phosphofructokinase (Trypanosoma brucei brucei) (O15648 whole entry, looked up): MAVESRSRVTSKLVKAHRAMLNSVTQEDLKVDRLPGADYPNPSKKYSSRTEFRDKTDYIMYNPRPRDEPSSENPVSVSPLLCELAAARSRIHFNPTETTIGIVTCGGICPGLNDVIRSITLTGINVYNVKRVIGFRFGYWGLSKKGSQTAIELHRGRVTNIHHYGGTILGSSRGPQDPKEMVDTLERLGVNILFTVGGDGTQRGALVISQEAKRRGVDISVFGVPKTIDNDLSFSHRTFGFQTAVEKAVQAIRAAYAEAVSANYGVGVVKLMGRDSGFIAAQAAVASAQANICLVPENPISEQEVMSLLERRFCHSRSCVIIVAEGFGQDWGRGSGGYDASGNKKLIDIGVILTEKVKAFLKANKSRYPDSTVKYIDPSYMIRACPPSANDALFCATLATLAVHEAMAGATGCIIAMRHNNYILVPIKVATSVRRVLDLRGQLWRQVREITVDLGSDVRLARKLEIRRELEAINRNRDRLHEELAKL
Procedure, shortened: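 In this biochemical qHTS validation, titrated compounds were tested against 1.25 nM PFK with 0.1 mM ATP and 0.5 mM F6P. Percent activity came from controls lacking or containing enzyme.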

[17] = qHTS profiling for inhibitors of Plasmodium falciparum proliferation (AID 504749; active = well fitted curve in the direction sought with a large enough effect; an effect the other way counts as inactive or inconclusive; note: potency is the fitted concentration of half-maximal effect; nearly all actives have a fitted effect of over 60% in size); settings: P. falciparum in erythrocytes, SYBR Green DNA, 72 h
Procedure, shortened: (§1)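 Three-day growth assay of blood-stage parasites in erythrocytes (0.3% parasitemia, 2.5% hematocrit) at 37 C, 5% CO2, quantified by SYBR Green DNA staining after overnight detergent lysis.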

AS120 = assay: as above; settings: P. falciparum in erythrocytes, SYBR Green DNA, 72 h; series mostly up to 28.7 µM
Procedure, shortened: as §1

ATS189 = assay: as above; settings: P. falciparum in erythrocytes, SYBR Green DNA, 72 h; series mostly up to 28.7 µM
Procedure, shortened: as §1

W2 = assay: as above; settings: P. falciparum in erythrocytes, SYBR Green DNA, 72 h; series mostly up to 28.7 µM
Procedure, shortened: as §1

COc1ccc2ccccc2c1/C=C\C(=O)c1ccccc1
active: Potency [3] 3.16 µM | Potency [8] 1.26 µM | Potency [10] 0.316 µM
inactive: Potency [1] > 11.4 µM | activity change, negative = inhibition [2] -15.4% | Potency [4] > 46 µM | Potency [5] > 9.22 µM | Potency [6] | Potency [7] | Potency [9] | activation [11] 22.5%

Clc1ccc2c(NC3CCC(N4CCCCC4)CC3)ccnc2c1 (centres undefined)
inactive: Potency [1] > 11.4 µM | activity change, negative = inhibition [2] -12.3% | activity change, negative = inhibition [3] -15.7% [at 2.29 µM] | activity, negative = inhibition [12] 3.71% | Potency [4] > 46 µM | Potency [5] > 9.22 µM | Potency [7] | Potency [10]

Cc1cc(Cl)nc2ccc(Cc3ccc4nc(Cl)cc(C)c4c3)cc12
active: Potency [13] 3.16 µM | Potency [10] 0.501 µM
inactive: Potency [1] > 11.4 µM | activity change, negative = inhibition [2] -7.81% | activity change, negative = inhibition [3] -13.2% [at 2.29 µM] | activity, negative = inhibition [12] -4.37% | Potency [5] > 9.22 µM | Potency [6] | Potency [7] | Potency [9]

CC(C)c1cc(C(F)(F)F)nc(NNc2nc(C(C)C)cc(C(F)(F)F)n2)n1
active: Potency [13] 3.16 µM | Potency [14] 0.126 µM | Potency [10] 2.51 µM
inactive: Potency [1] > 11.4 µM | activity change, negative = inhibition [2] -11.8% | Potency [3] | Potency [4] > 46 µM | Potency [5] > 9.22 µM | Potency [6] | Potency [7] | Potency [9]

CNC/C(Cl)=N/S(=O)(=O)c1ccc(C)cc1
inactive: Potency [1] > 11.4 µM | activity change, negative = inhibition [2] -4.53% | activity change, negative = inhibition [15] 8.45% | activity, negative = inhibition [12] 2.28% | Potency [4] > 46 µM | Potency [5] > 9.22 µM | Potency [6] | Potency [7]

CC1(C)S[C@@H]2[C@H](NC(=O)C3(N)CCCCC3)C(=O)N2[C@@H]1C(=O)O
inactive: Potency [1] > 11.4 µM | activity change, negative = inhibition [2] -5.88% | activity change, negative = inhibition [15] 9.48% | activity, negative = inhibition [12] 0.508% | Potency [4] > 46 µM | Potency [5] > 9.22 µM | Potency [6]

CC(C)(C)c1ccc(CN2CCN([C@H](c3ccccc3)c3ccc(Cl)cc3)CC2)cc1
active: Potency ([17]; parasite line A) 7.94 µM | Potency ([17]; parasite line B) 12.6 µM | Potency (AS120) 7.94 µM | Potency (ATS189) 8.91 µM | Potency (W2) 3.38 µM
inactive: Potency [1] > 11.4 µM | activity change, negative = inhibition [2] 2.89% | activity change, negative = inhibition [15] -9.36% | activity, negative = inhibition [12] 0.758% | Potency [4] > 46 µM | Potency [5] > 9.22 µM | Potency [6] | Potency [7] | outcome [16]

Reference: PubChem BioAssay (NCATS)
